Measured values from PubChem BioAssay AID624093 (National Center for Advancing Translational Sciences (NCATS), 2012).
Records with an inconclusive call do not appear. Activity calls are given as the source filed them. Calls follow the shape of the dose curve; as a rule, active = well fitted inhibition curve with a large enough effect; inconclusive = small, poorly fitted or top-dose-only effect; inactive = flat fitted curve, though single readings scatter.

Molecular target: Dual specificity tyrosine-phosphorylation-regulated kinase 1A (Homo sapiens) (UniProt Q13627)
Test: Confirmation Assay for Inhibitors of Dyrk1a (Kinase-Glo Assay): KU probe
Conditions: Kinase-Glo ATP luminescence
Source text: NIH Molecular Libraries Probe Production Centers Network [MLPCN] NIH Chemical Genomics Center [NCGC] MLSCN Grant: 1R03MH084827-01 PI Name: Tom Misteli NCGC Assay Overview: The CMGC group of protein kinases which includes CDK-like kinases (Clk) and Dyks are essential kinases found in all eukaryotes. Clks have been implicated to play a role in the regulation of alternative splicing; while Dyrks, in particular over expression of Dyrk1A, has been linked to diseases as Down syndrome (DS; OMIM 190685) and Alzheimer disease (AD; OMIM 104300). Among the members of the CMGC group, the Clks and the Dyrks are very closely related therefore to determine validity and selectivity of an active compound observed in the CLK4 qHTS screen (AID:1770), a bioluminescent counter-screen against Dyrk1A was developed. […]
NCGC Assay Protocol Summary: Two uL/well of substrate solution (8uM Dyrktide, 2uM ATP, 25mM Tris-HCl pH 7.5, 10mM MgCl2 , 0.5mM EGTA, 5mM cystein, 0.01% Triton X-100 final concentration) was dispensed into 1536-well assay plates (Greiner, solid white, medium-binding plates) with Aurora Discovery BioRAPTR Flying Reagent Dispenser (FRD, Beckton-Dickenson). […] The plates were spun for 30 seconds (1000 rpm) and incubated at ambient temperature for 2 minutes followed by a luminescence read using Perkin Elmer ViewLux plate reader at 3 seconds exposure time and 2x binning.

Cc1cc(CNc2ccnc(-c3ccc4c(c3)OCO4)n2)cnc1F
Potency: 18.4 µM (active)
